Reference: PubChem BioAssay
Results filed as inconclusive are left out. Activity calls are given as the source filed them.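 How the source made its calls, unless noted: active means binding below the plate cutoff, the plate median minus 3 SD, with a reading above zero; inconclusive means below the plate cutoff but reading exactly zero; inactive means the rest.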

Columns and labels:
[1] = yeast TOR pathway RPL19A-GFP modulators, primary screen, cell-based, S. cerevisiae, multiplex flow cytometry (AID 1862; in the data active means percent of DMSO control GFP below about 86%;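 further: lower values mimic rapamycin by blocking the RPL19A rise seen in DMSO cells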); conditions: S. cerevisiae RPL19A-GFP strain, flow cytometry fluorescence, 3 h; at 10 µM; stronger effect = lower value
[2] = modulators of MEP2-GFP levels in yeast, primary screen, S. cerevisiae, multiplex flow cytometry (AID 1867;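 active means GFP response, as percent of the DMSO control, above the screen-wide mean plus 3 SD, about 139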;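 further: median GFP channel fluorescence of barcode-gated MEP2-GFP cells measured by flow cytometry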); conditions: S. cerevisiae MEP2-GFP strain, 3 h, at 10 µM, stronger effect = higher value, 100% means same as DMSO wells
[3] = modulators of CIT2-GFP expression in yeast, primary screen, S. cerevisiae, GFP fusion, multiplex flow cytometry (AID 1870;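 active means percent response above a set limit, the screen-wide mean plus 3 SD, cut at about 130% in these data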;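 further: barcoded CIT2-GFP strain pooled with four other GFP strains with rapamycin as positive control; median GFP fluorescence per well over plate mean of DMSO wells so 100% = DMSO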); conditions: 3 h, at 10 µM, stronger effect = higher value
[4] = modulators of LAP4-GFP expression in yeast, primary screen, S. cerevisiae, multiplex flow cytometry (AID 1873;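 active means GFP signal, as percent of the solvent control, above the screen mean plus 3 SD, about 149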); conditions: 3 h, at 10 µM, stronger effect = higher value
[5] = modulators of AGP1-GFP expression in yeast TOR pathway, primary screen, cell-based, multiplex flow cytometry, S. cerevisiae (AID 1887;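 active means GFP signal above the screen-wide mean plus 3 SD, that is over about 124.5% of the solvent control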;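 further: AGP1-GFP fusion strain of S. cerevisiae within a five-strain barcoded multiplex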); conditions: 3 h, at 10 µM, stronger effect = higher value
[6] = inhibitors of CD8+ T cell-vesicle binding, pilot screen, LFA-1/ICAM-1 modulator project, MLPCN validation set, flow cytometry (AID 2523;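 active means response below a set limit, under 55% cells CD8-positive and vesicle-bound, and CD8 cells' 90th-percentile brightness under 279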;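 on vesicle binding response: mean PE anti-B7-1 fluorescence of CD8+ cells relative to row control; 100% = QL9-loaded vesicles with DMSO vehicle in the same plate row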); conditions: 2C mouse CD8+ T cells, at 7 µM, stronger effect = lower value; double positive events: measured here: CD8+/vesicle+ event percentage
[7] = molecular target: Integrin beta-1 (Homo sapiens) + Integrin alpha-4 (Homo sapiens) (UniProt P13612+P05556); test: inhibition of HUTS-21 binding to VLA-4, pilot screen, VLA-4 allosteric modulator project, U937 cells, HUTS-21 mAb, flow cytometry, validation set (AID 2674;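 active means inhibition above 50%, about 3 SD of the validation set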;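 further: antibody binding induced by the VLA-4 ligand LDV present at three times its Kd; 0% = LDV ligand with antibody and no compound and 100% = antibody without LDV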); conditions: HUTS-21 LIBS mAb binding, at 6.7 µM, stronger effect = higher value, binding induced by LDV ligand
[8] = superoxide lowering in aged yeast cells, pilot screen, validation compound set (AID 2706;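 active means superoxide response below 65% of plate, a cut near 3 SD across the whole screen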;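 further: yeast exposed to compound for one week at 30 degrees C before staining; 100% = mean of all compound wells on the same plate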); conditions: S. cerevisiae aging, superoxide DHE fluorescence; at 10 µM; stronger effect = lower value
[9] = molecular target: Beta-adrenergic receptor kinase 1 (Homo sapiens) (UniProt P25098); test: GRK2 binders displacing RNA aptamer, biochemical, validation, human GRK2, bead flow cytometry (AID 488806;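 active means aptamer binding inhibition above 30%, about 3 SD of noise from non-fluorescent compounds; inactive means inhibition at or below 30%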); conditions: bead-bound GRK2, FAM-aptamer displacement, at 10 µM, stronger effect = higher value
[10] = molecular target: Beta-2 adrenergic receptor (Homo sapiens) (UniProt P07550); test: beta2AR agonists driving receptor internalization, pilot screen, cell-based, FAP fluorogen, flow cytometry, validation set (AID 504459;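 active means percent response above 42, roughly 3 SD of non-fluorescent test compounds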;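 further: agonist-driven loss of surface beta2AR via internalization measured by FAP dye flow cytometry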); conditions: Am2.2-beta2AR cells, FAP surface receptor flow cytometry; at 10 µM; stronger effect = higher value
[11] = molecular target: AP-2 complex subunit beta (Homo sapiens) (UniProt P63010); test: inhibitors of arrestin peptide binding to AP2, pilot screen, biochemical, validation set, GST-AP2 beads, flow cytometry (AID 504541;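 active means inhibition above 54%, about 3 SD of non-fluorescent compounds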;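 further: AP2 carries R879A mutation and is captured from E. coli lysate; bead-bound FITC arrestin peptide fluorescence measuring arrestin peptide binding to AP2; 0% = DMSO wells and 100% = excess unlabeled arrestin peptide control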); conditions: FITC arrestin peptide, at 10 µM, stronger effect = higher value, AP2 beta2 appendage fragment, R879A mutant
[12] = yeast V-ATPase proton transport modulators, S. cerevisiae, pHLuorin, HTS validation (AID 504600; in the data active means response above about 15%;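 further: plate controls were DMSO for no effect and reference compound for full effect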); conditions: S. cerevisiae pHLuorin cytosolic pH, at 10 µM, stronger effect = higher value
[13] = test system: anti-desmoglein-3 scFv antibody binding to human DSG3; test: inhibitors of anti-DSG3 scFv binding to DSG3, pilot screen, biochemical, validation compound set, bead-based, flow cytometry (AID 588368); conditions: Protein G beads, DSG3-Fc, scFv-GFP binding, at 10 µM, stronger effect = lower value;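 further: signal is the median channel fluorescence of bead-bound GFP antibody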
[14] = inhibitors of fungal efflux pumps CDR1, CDR2, MDR1, pilot screen, validation compound set, multiplex, phenotypic (AID 588506;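 active means efflux inhibition above 0.42, the validation set average plus 4 SD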;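 further: Nile Red retained in cells so higher fluorescence means more efflux inhibition; 0 = negative control wells and 1 = enniatin B 25 µM full block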); conditions: S. cerevisiae pump-expressing triplex, Nile Red efflux flow cytometry; at 10 µM; stronger effect = higher value; the pumps come from Candida albicans
[15] = molecular target: ATP-binding cassette sub-family B member 6 (Homo sapiens) (UniProt Q9NP58); test: ABCB6 transporter inhibitors, pilot screen, K562-ABCB6 cells, flow cytometry, validation set (AID 588550;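 active means inhibition above the screen-wide mean plus 3 SD, about 51%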;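 further: 0% = DMSO wells and 100% = benzethonium chloride 70 µM positive control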); conditions: K562-ABCB6 porphyrin accumulation, 1 h, at 10 µM, stronger effect = higher value
[16] = promoters of myeloid differentiation in arrested cells, primary screen, cell-based, GFP/MAC1 double positive, flow cytometry, validation set (AID 588685;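 active means differentiation response of at least 50%, scaled between solvent and reference control, from cells with both markers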;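 further: compound exposure lasts four days before antibody staining and flow analysis; 0% = DMSO wells and 100% = 5 µM fulvestrant positive control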); conditions: ER-HoxA9 marrow cells, stronger effect = higher value, normalized: vehicle 0, fulvestrant 100

Sequence of AP-2 complex subunit beta (Homo sapiens) (P63010 whole entry, looked up, the tested form may be a part, one chain of several): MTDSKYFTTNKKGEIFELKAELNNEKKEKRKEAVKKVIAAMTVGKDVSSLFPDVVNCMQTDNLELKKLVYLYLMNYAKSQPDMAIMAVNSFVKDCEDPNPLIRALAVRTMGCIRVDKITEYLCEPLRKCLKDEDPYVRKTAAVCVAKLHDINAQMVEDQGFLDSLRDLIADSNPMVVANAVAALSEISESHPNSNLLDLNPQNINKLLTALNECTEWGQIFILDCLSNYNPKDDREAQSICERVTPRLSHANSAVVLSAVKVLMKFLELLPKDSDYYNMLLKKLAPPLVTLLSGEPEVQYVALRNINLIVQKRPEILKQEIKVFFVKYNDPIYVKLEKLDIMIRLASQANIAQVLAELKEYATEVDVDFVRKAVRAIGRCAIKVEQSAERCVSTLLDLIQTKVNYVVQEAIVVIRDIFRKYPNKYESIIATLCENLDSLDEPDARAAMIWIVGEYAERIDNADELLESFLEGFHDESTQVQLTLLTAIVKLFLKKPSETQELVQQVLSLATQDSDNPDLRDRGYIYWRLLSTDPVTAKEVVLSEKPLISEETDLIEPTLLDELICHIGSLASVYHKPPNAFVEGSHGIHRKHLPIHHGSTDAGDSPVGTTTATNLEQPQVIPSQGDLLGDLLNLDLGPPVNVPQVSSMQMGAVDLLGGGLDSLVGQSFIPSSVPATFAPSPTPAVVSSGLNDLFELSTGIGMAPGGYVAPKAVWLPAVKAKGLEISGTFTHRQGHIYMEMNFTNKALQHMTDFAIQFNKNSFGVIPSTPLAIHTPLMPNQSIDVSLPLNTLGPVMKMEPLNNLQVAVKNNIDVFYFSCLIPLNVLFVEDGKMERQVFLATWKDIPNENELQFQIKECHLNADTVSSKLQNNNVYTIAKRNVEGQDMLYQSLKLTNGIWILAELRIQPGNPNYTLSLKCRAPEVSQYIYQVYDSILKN
Sequence of Integrin beta-1 (Homo sapiens) + Integrin alpha-4 (Homo sapiens) (P05556 whole entry, looked up): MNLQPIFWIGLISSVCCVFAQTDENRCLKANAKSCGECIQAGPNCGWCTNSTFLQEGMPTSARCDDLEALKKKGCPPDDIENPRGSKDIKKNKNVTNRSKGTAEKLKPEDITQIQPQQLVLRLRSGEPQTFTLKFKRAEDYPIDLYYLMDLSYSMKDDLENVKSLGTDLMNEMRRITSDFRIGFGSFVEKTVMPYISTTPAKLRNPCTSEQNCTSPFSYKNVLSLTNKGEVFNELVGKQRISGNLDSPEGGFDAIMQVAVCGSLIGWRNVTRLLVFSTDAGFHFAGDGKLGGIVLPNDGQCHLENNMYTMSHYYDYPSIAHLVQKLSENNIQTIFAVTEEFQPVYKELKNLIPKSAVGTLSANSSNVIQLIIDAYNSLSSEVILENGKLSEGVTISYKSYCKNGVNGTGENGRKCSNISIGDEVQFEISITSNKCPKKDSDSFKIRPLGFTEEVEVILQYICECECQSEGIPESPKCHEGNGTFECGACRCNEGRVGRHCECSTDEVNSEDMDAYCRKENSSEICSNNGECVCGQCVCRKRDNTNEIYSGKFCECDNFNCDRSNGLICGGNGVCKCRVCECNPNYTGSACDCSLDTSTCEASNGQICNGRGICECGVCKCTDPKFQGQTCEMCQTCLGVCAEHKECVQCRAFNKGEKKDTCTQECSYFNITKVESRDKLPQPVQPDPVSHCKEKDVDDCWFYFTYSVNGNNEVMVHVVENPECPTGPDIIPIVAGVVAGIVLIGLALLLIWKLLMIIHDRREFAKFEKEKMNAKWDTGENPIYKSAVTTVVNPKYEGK
Sequence of Integrin beta-1 (Homo sapiens) + Integrin alpha-4 (Homo sapiens) (P13612 whole entry, looked up): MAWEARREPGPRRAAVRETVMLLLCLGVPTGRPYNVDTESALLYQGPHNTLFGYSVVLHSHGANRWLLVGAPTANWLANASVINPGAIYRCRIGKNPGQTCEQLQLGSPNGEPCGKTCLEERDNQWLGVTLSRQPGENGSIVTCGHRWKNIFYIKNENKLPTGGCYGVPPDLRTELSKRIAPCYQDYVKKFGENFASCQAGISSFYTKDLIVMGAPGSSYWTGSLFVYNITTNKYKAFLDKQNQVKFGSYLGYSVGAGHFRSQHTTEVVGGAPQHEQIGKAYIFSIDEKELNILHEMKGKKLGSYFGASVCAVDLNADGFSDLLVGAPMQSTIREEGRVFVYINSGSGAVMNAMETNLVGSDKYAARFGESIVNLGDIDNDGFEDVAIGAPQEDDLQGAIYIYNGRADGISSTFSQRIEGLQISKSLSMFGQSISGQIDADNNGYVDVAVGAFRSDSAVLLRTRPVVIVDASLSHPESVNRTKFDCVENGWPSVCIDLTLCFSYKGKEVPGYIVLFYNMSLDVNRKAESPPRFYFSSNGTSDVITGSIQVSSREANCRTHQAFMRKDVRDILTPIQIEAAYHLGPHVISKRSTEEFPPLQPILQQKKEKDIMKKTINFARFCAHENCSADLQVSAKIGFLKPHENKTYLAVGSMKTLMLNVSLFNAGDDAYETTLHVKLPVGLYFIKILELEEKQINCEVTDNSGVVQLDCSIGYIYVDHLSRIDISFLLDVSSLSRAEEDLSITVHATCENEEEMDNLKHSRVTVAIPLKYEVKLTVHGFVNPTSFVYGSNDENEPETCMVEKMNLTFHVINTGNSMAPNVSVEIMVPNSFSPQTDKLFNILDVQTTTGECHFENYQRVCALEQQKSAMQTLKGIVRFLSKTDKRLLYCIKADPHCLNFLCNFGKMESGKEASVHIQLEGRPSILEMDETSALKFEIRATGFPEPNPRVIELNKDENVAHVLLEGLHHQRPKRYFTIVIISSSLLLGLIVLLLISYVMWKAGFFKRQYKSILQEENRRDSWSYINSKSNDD
Sequence of Beta-2 adrenergic receptor (Homo sapiens) (P07550 whole entry, looked up): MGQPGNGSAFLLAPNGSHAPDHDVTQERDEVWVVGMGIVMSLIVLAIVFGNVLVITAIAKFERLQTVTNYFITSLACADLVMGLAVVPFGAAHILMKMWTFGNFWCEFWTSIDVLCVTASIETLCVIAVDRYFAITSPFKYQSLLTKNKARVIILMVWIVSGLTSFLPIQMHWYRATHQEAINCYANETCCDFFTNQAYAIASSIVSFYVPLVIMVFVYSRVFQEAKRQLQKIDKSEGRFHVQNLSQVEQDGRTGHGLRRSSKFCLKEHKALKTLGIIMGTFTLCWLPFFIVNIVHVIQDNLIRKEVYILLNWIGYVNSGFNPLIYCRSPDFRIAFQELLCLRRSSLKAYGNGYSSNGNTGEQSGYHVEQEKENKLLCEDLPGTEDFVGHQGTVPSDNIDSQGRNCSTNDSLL
Sequence of ATP-binding cassette sub-family B member 6 (Homo sapiens) (Q9NP58 whole entry, looked up): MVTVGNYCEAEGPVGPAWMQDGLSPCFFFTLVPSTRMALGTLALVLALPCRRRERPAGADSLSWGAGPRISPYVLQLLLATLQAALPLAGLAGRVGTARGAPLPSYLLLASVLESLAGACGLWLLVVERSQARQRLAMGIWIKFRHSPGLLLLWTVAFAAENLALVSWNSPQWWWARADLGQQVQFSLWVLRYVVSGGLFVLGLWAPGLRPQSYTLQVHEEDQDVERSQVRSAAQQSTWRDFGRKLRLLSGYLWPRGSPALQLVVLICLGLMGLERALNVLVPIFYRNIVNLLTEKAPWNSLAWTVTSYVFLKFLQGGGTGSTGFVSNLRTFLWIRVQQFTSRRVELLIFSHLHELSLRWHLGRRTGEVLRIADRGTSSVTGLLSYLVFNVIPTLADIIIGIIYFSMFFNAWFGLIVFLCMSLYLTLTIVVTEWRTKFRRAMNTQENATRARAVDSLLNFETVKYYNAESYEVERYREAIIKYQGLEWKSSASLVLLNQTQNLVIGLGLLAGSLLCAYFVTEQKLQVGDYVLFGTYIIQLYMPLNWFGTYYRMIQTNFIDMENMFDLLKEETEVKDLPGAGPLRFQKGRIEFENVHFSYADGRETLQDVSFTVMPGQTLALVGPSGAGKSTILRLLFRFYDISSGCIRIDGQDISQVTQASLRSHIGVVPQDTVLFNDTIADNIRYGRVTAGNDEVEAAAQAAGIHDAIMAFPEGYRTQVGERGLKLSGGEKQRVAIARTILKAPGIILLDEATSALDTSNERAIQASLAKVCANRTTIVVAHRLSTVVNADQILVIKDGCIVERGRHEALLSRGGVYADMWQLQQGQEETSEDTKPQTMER
Sequence of Beta-adrenergic receptor kinase 1 (Homo sapiens) (P25098 whole entry, looked up): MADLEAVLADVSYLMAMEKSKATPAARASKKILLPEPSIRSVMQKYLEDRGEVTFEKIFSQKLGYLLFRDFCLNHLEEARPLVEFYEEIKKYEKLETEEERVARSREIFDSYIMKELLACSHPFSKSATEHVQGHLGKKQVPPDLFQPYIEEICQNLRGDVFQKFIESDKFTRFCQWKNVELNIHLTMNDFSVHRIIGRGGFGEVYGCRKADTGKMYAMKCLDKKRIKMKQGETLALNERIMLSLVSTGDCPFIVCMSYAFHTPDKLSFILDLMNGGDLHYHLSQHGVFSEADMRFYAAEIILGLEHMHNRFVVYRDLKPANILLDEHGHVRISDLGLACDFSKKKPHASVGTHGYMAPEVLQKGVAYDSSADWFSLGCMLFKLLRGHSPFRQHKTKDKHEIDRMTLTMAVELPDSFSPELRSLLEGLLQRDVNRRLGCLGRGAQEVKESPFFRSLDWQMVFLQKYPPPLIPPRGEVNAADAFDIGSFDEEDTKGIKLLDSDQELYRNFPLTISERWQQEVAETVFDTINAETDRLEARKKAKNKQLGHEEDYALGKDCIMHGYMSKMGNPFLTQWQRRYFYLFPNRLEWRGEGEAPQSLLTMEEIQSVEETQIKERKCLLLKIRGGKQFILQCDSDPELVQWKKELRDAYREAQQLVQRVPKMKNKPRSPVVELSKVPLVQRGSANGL

Structure (SMILES) | percent of DMSO control GFP [1] | GFP response vs DMSO [2] | percent response of DMSO control [3] | GFP response vs DMSO [4] | GFP response, % of DMSO [5] | double positive events [6] | vesicle binding response [6] | inhibition [7] | superoxide response (% of plate) [8] | aptamer binding inhibition [9] | response [10] | inhibition [11] | response [12] | binding (% of control) [13] | efflux inhibition (fraction of control) [14] | inhibition [15] | differentiation response [16]
O=C(Nc1ccc(F)c([N+](=O)[O-])c1)c1ccc2c(c1)OCCO2 | 106% (inactive) | 103% (inactive) | 104% (inactive) | 108% (inactive) | 100% (inactive) | 63% | 5830% (inactive) | -1.49% (inactive) | 94% (inactive) | 2% (inactive) | 1.51% (inactive) | -13.5% (inactive) | 3.69% (inactive) | 92.4% (inactive) | -0.01 (inactive) | 15% (inactive) | 5.13% (inactive)
O=C(CC1(O)C(=O)Nc2ccccc21)c1ccccc1O (stereo not given) | 100% (inactive) | 104% (inactive) | 97.8% (inactive) | 103% (inactive) | 101% (inactive) | 61.5% | 195% (inactive) | -6.68% (inactive) | 102% (inactive) | 3% (inactive) | 5.92% (inactive) | -2.48% (inactive) | 17.1% (active) | 99.5% (inactive) | -0.04 (inactive) | 3% (inactive) | 12.9% (inactive)
Cc1ccc(OCc2nc(-c3cccnc3)no2)cc1C | 92% (inactive) | 124% (inactive) | 99.2% (inactive) | 75.4% (inactive) | 88% (inactive) | 60.5% | 221% (inactive) | -7.12% (inactive) | 101% (inactive) | 1% (inactive) | -15.7% (inactive) | 1.06% (inactive) | 3.35% (inactive) | 98.3% (inactive) | 0.27 (inactive) | 9% (inactive) | 2.46% (inactive)
CCOc1ccc(N2C(=O)CNC2=S)cc1 | 106% (inactive) | 106% (inactive) | 105% (inactive) | 110% (inactive) | 109% (inactive) | 66.1% | 202% (inactive) | -0.27% (inactive) | 105% (inactive) | 2% (inactive) | -17.9% (inactive) | 11.9% (inactive) | -2.61% (inactive) | 106% (inactive) | -0.09 (inactive) | -4% (inactive) | 3.88% (inactive)
CC1=C/C(=N\N=C2\NC(=O)C(CC(=O)Nc3ccccc3F)S2)CC(C)(C)C1 (stereo not given) | 94.2% (inactive) | 125% (inactive) | 86% (inactive) | 83.1% (inactive) | 95.2% (inactive) | 58% | 104% (inactive) | 12.3% (inactive) | 96.1% (inactive) | 8% (inactive) | -1.66% (inactive) | -7.65% (inactive) | 1.96% (inactive) | 102% (inactive) | -0.2 (inactive) | 11% (inactive) | 4.09% (inactive)
CC(C)N(C(=O)Cc1ccccc1[N+](=O)[O-])C(C)C | 104% (inactive) | 96.3% (inactive) | 102% (inactive) | 92.2% (inactive) | 104% (inactive) | 60.4% | 240% (inactive) | 3.67% (inactive) | 104% (inactive) | 2% (inactive) | -2.55% (inactive) | -8.88% (inactive) | 1.74% (inactive) | 103% (inactive) | -0.13 (inactive) | 5% (inactive) | -26.4% (inactive)
COc1ccc(-c2cc(=Nc3ccc(C)cc3)c3ccccc3o2)cc1 | 97.3% (inactive) | 106% (inactive) | 93.8% (inactive) | 132% (inactive) | 104% (inactive) | 60.2% | 195% (inactive) | 16.8% (inactive) | 99.5% (inactive) | 0% (inactive) | -21.4% (inactive) | -0.02% (inactive) | 7.52% (inactive) | 97.3% (inactive) | -0.04 (inactive) | 5% (inactive) | -9.91% (inactive)
c1ccc(-c2ccc(C(c3ccccc3)n3ccnc3)cc2)cc1 (stereo not given) | 99.8% (inactive) | 104% (inactive) | 101% (inactive) | 115% (inactive) | 111% (inactive) | 66.2% | 187% (inactive) | 8.25% (inactive) | 209% (inactive) | 7% (inactive) | 0.23% (inactive) | -14.1% (inactive) | 15.5% (active) | 101% (inactive) | -0.04 (inactive) | 0% (inactive) | -2.03% (inactive)
O=C(/C=C/c1ccccc1)NCC1(c2ccccc2)CCOCC1 | 101% (inactive) | 104% (inactive) | 101% (inactive) | 117% (inactive) | 103% (inactive) | 64.3% | 255% (inactive) | -18.2% (inactive) | 99.2% (inactive) | -1% (inactive) | -8.35% (inactive) | 63.9% (active) | -9.57% (inactive) | 97% (inactive) | -0.21 (inactive) | 3% (inactive) | -15.2% (inactive)
CCN(CC)CCNC(=O)c1cc(Cl)c(N)cc1OC | 105% (inactive) | 107% (inactive) | 89.6% (inactive) | 92% (inactive) | 99.7% (inactive) | 63.2% | 204% (inactive) | -28.5% (inactive) | 104% (inactive) | 5% (inactive) | 2.1% (inactive) | 23.4% (inactive) | -4.6% (inactive) | 100% (inactive) | -0.1 (inactive) | -10% (inactive) | 7.09% (inactive)
O=C1c2ccccc2C(=O)N1/N=C/c1ccc(Oc2ccc([N+](=O)[O-])cn2)cc1 | 103% (inactive) | 107% (inactive) | 115% (inactive) | 92% (inactive) | 107% (inactive) | 56.2% | 38.7% (inactive) | 12% (inactive) | 106% (inactive) | 0% (inactive) | -4.65% (inactive) | 2.91% (inactive) | -3.15% (inactive) | 92.5% (inactive) | -0.01 (inactive) | -7% (inactive) | -7.57% (inactive)
CCCCOn1c(C)c(C(C)=O)c2c3no[n+]([O-])c3ccc21 | 101% (inactive) | 105% (inactive) | 97.7% (inactive) | 120% (inactive) | 99.4% (inactive) | 59.8% | 246% (inactive) | -12.7% (inactive) | 106% (inactive) | 0% (inactive) | 25.4% (inactive) | -10.5% (inactive) | 5.1% (inactive) | 94.3% (inactive) | -0.1 (inactive) | 7% (inactive) | 74.4% (active)
O=Cc1ccccc1Oc1ccccc1 | 93.3% (inactive) | 125% (inactive) | 115% (inactive) | 86.4% (inactive) | 90.3% (inactive) | 57.3% | 200% (inactive) | -14.9% (inactive) | 107% (inactive) | -5% (inactive) | -1.17% (inactive) | 32.8% (inactive) | -3.79% (inactive) | 107% (inactive) | 0.12 (inactive) | -2% (inactive) | 33.6% (inactive)
COc1ccc(C(=O)Nc2ccccc2C(=O)NC(Cc2c[nH]c3ccccc23)C(=O)O)cc1 (stereo not given) | 101% (inactive) | 107% (inactive) | 95.4% (inactive) | 92.7% (inactive) | 95.4% (inactive) | 64.5% | 174% (inactive) | -28.5% (inactive) | 107% (inactive) | 3% (inactive) | 10.6% (inactive) | 51.3% (inactive) | -3% (inactive) | 99.8% (inactive) | 0.33 (inactive) | -16% (inactive) | 22.7% (inactive)
COc1ccc2cc([C@H](C)C(=O)O)ccc2c1 | 103% (inactive) | 93% (inactive) | 99.6% (inactive) | 77.7% (inactive) | 91.7% (inactive) | 70.5% | 222% (inactive) | 2.3% (inactive) | 91% (inactive) | 5% (inactive) | 15.2% (inactive) | -13.8% (inactive) | -6.97% (inactive) | 99.3% (inactive) | 0.08 (inactive) | 6% (inactive) | -12% (inactive)
